HT1080 IDH1KD tx = HT-1080 IDH1 knockdown cell toxicity (counter line) | HT-1080 IDH1 knockdown viability, ATP luminescence, 48 h | Potency, µM (titrated, usually from 46.1 µM), for the others: at the top dose activity, negative = toxicity, actives largely listed as cytotoxic | 360,000 compounds, 2% hits | AID 686971;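 further: potency means the concentration at half of the fitted maximal effect; 0% = DMSO wells and -100% = cell-free medium wells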
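CellTiter-Glo luminescence after 48 h compound exposure at 37 degrees C of IDH1-knockdown HT-1080 cells in 5% FBS RPMI. %Activity scaled between DMSO wells and cell-free media wells, with curves fitted and assigned curve classes.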
HT1080-NT tox = kills 2HG-producing HT-1080-NT fibrosarcoma cells | HT-1080-NT fibrosarcoma viability, CellTiter-Glo ATP luminescence, 48 h | Potency, µM (top dose mostly 46.1 µM), for the others: at the highest dose activity, negative = less viability, hits mostly cytotoxic | 360,000 compounds, 1.6% hits | AID 686970;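 further: NT is the 2HG producing partner of a matched IDH1 knockdown line; potency means the concentration at half of the fitted maximal effect; 0% = DMSO-treated cells and -100% = media-only wells without cells; nearly all actives have a fitted effect of over 55% in size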
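HT-1080-NT; 750 cells/well; 5% FBS RPMI; 48 h compound, 37 degrees C; CellTiter-Glo luminescence; curve fitting and curve-class assignment.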
DT40 TDP1 CPT = growth inhibition of DT40 Tdp1-/-;hTDP1 cells with camptothecin (screen for TDP1 inhibitors) | chicken DT40 Tdp1-/-;hTDP1 cells + 20 nM CPT, ATP luminescence, 48 h | Potency, µM (doses to about 46.2 µM), inactives show top-dose activity change, negative = growth inhibition, hits mostly inhibitors | 420,000 compounds, 12% hits | AID 686979; further: potency means the concentration at half of the fitted maximal effect; nearly all actives have a fitted effect of over 55% in size
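Chicken DT40 Tdp1-/- cells complemented with human TDP1, 400 cells/well, exposed to compounds plus 20 nM camptothecin for at least 48 h at 37 C; viability read as ATP content by CellTiter-Glo luminescence.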
uPA generation = blocks generation of uPA at the cell surface; AID 540303; cell surface uPA generation assay, qHTS; Potency, µM (top dose mostly 38.3 µM), for the others: top-dose activity change, negative = inhibition, most hits filed as inhibitors; 330,000 compounds, 0.31% hits; active means well fitted inhibition curve with a large enough effect; inconclusive means small, poorly fitted or top-dose-only effect; inactive means no such curve, though single readings can be large or run the other way; tested in mouse RAW 264.7 cells; further: potency means the concentration at half of the fitted maximal effect; nearly all actives have a fitted effect of over 55% in size
IL1B secr inh = inhibitors of inflammasome signaling (IL-1 beta secretion); THP-1 LPS/ATP IL-1B secretion, AlphaLISA, 16 h; stronger effect = lower value; 360,000 compounds, 4.7% hits; activity change, % at 57.5 µM; in the data active means activity change below about -50%; inconclusive means mostly about -30% to -49%
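THP-1 cells pretreated 1 hr with compounds (up to 57.5 uM final), then stimulated with LPS (250 ng/mL final) plus ATP (1.25 mM final); secreted IL-1B measured by AlphaLISA after 16 hr, decreased signal indicating inhibition.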
DT40 TDP1 no CPT = qHTS for Inhibitors of human tyrosyl-DNA phosphodiesterase 1 (TDP1): qHTS in cells in absence of CPT | 420,000 compounds, 15% hits | AID 686978, 2013 | Potency, µM (series often up to 46.2 µM), without a hit: at the top dose activity change, negative = growth inhibition, usual class: inhibitors | DT40 Tdp1-/- hTDP1 cells, no CPT, ATP luminescence, 48 h; further: potency means the concentration at half of the fitted maximal effect; nearly all actives have a fitted effect of over 55% in size
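Chicken DT40 Tdp1-/- cells stably complemented with human TDP1 were seeded at 400 cells/well with DMSO in place of 20 nM camptothecin. After compound pinning, cells grew at least 48 hr at 37 °C; viability read by CellTiter-Glo luminescence.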
* hit, by the source's call; ? = inconclusive; / = no result given; + = active, no number; [ ] = remark or other dose. Hits are enriched below; roughly 19% of the tested compounds scored in any of these assays. Unless noted, the call rests on the fitted dose curve; in most records, active means well fitted curve in the direction sought with a large enough effect; inconclusive means small, poorly fitted or top-dose-only effect, or another doubt; inactive means no such curve, though single readings can be large; an effect the other way counts as inactive or inconclusive. Unless noted, on the % scale 0 is the no-effect control and ±100 the full control effect.

SMILES	HT1080 IDH1KD tx	HT1080-NT tox	DT40 TDP1 CPT	uPA generation	IL1B secr inh	DT40 TDP1 no CPT
COc1ccc([N+](=O)[O-])cc1N(CC(=O)NCC1CCCO1)S(C)(=O)=O (stereo not drawn)	11.0%	1.1%	1.3%	-2.3%	7.3	3.4%
CC[n+]1c(-c2ccccc2)csc1Nc1c(C)n(C)n(-c2ccccc2)c1=O	0.9%	-0.5%	?	-7.4%	0.0	-38.9%
CCCCCCCCN1C(=O)[C@H](CC(=O)NCCCCc2ccccc2)C[C@@]2(C(=O)OCC)CCCC=C12	?	?	?	/	-24.7	?
CC(C)OC(=O)c1ccc(NC(=O)CSc2nc3ncccc3[nH]2)cc1	-18.8%	-23.1%	8.2µM*	10.3%	?	13µM*
CC(C)C[C@H](NC(=O)c1nc[nH]c1C(=O)N1CCc2ccccc2C1)C(=O)OC(C)(C)C	-9.9%	-0.5%	?	-4.3%	-11.2	?
CCCCCCCCCCCCN1[C@@H](CC(=O)OC)c2cc(F)cc(F)c2S1(=O)=O	2.3%	5.9%	?	9.7%	18.1	18.4µM*
C#CCN1C=C(C(=O)OCC)C(C)NS1(=O)=O (stereo not drawn)	11.5%	15.3%	3.3%	2.4%	46.1	6.1%
COc1cc2ncnc(NCc3ccc(C)cc3)c2cc1OC	-13.2%	3.4%	?	-3.4%	-1.2	23.1µM*
O=C(NCC1CCC2(CCN(Cc3cccc(-c4ccco4)c3)CC2)O1)c1ccccc1 (stereo not drawn)	/	/	-12.4%[9.04 µM]	/	/	-23.0%
COCCCNC(=O)CSC1=Nc2ccccc2C2=NC(CCC(=O)NCc3ccc(OC)cc3)C(=O)N12 (stereo not drawn)	/	/	-6.2%	/	/	-11.5%
CC(C)CCNC(=O)c1nn(C)c2c1CSc1ccccc1-2	/	/	?	/	/	18.4µM*
CC(CC(=O)Nc1ncc([N+](=O)[O-])s1)c1ccccc1 (stereo not drawn)	?	?	?	1.1%	-62.8*	?
COCCNS(=O)(=O)c1cc2[nH]c3c(c2cc1C)C(=O)CC(C)(C)C3	2.7%	0.0%	-1.1%	8.8%	-9.0	?
COc1cccc(C(=O)NCc2ccc(-c3nc4ccccc4s3)cc2)c1	?	-22.3%	18.4µM*	-10.2%	5.8	18.4µM*
Cc1ccc(-c2csc(NC(=O)c3ccccc3F)c2C(=O)O)cc1	-9.1%	-28.3%	?	1.0%	-19.7	20.6µM*
Cc1c(C(=O)NCc2ccc3c(c2)OCO3)sc(=O)n1Cc1ccc(-c2ccccc2)cc1	1.2%	2.1%	?	/	0.0	-23.3%
O=C(C1CCCN(S(=O)(=O)c2ccc(Br)s2)C1)N1CCN(c2ccccc2)CC1 (stereo not drawn)	-19.7%	-3.7%	18.4µM*	-0.2%	-16.0	13µM*
CCOCc1[nH]c(=S)[nH]c(=O)c1Cc1ccc(OC(C)C)cc1	-4.9%	-1.4%	1.7%	9.0%	3.6	0.4%
O=C(c1cnc2ccc3ccccc3c2c1)c1cc(F)ccc1O	8.2µM*	16.4µM*	7.31µM*	-14.7%	27.8	?
COC(=O)CNC(=O)c1ccc(F)cc1	6.9%	2.0%	8.4%	1.6%	2.9	3.8%
COC(=O)c1ccc(CN2CCC3(CCC(CNC(=O)c4ccccc4)O3)CC2)cc1 (stereo not drawn)	/	/	-0.7%[9.04 µM]	/	/	-25.1%
CC(/C=C/c1ccc2c(c1)OCO2)=N\NC(=O)c1cccc([N+](=O)[O-])c1	-4.3%	5.9%	20.6µM*	-7.3%	-7.8	14.6µM*
CCc1ccc(NC(=O)c2ccc3[nH]c(C)c(C)c3c2)cc1	/	/	-11.9%	/	/	-11.9%
COCCN(C(=O)COC(=O)/C=C/c1ccc2c(c1)OCO2)c1c(N)n(Cc2ccccc2)c(=O)[nH]c1=O	5.9%	7.8%	6.1%	1.5%	0.6	-8.2%
CC(NC(=O)C1CCC(C(C)(C)C)CC1)C(c1ccccc1)N1CCOCC1 (stereo not drawn)	-0.7%	-0.3%	?	1.5%	4.5	23.1µM*
SMILES	HT1080 IDH1KD tx	HT1080-NT tox	DT40 TDP1 CPT	uPA generation	IL1B secr inh	DT40 TDP1 no CPT
Cc1nc2c(nc1C)C(=O)c1ccccc1C2=O	18.4µM*	?	3.66µM*	-10.1%	-27.9	4.61µM*
COc1ccc(S(=O)(=O)N2CCOCC2)cc1N=Nc1sc(N)nc1-c1ccccc1	-28.7%	-21.1%	-29.7%	1.2%	?	2.31µM*
Cc1c(N=C/C=C2/N(C)c3ccccc3C2(C)C)c(=O)n(-c2ccccc2)n1C	21.5%	-6.6%	?	-17.8%	-7.3	?
C/C(=N\NC(=O)c1nnn(-c2nonc2N)c1CSc1ccc(C)cc1)c1cccs1	-0.2%	-2.4%	-17.6%	/	-5.8	?
Fc1ccc(Nc2c(-c3ccco3)nc3ccccn23)cc1	0.3%	1.1%	14.6µM*	1.9%	-63.8*	5.8µM*
COCCN1CCN(c2c3c(nc4cc(-c5cccc(F)c5)nn24)CCC3)CC1	-3.6%	-12.1%	?	-4.2%	-17.8	23.1µM*
CCN1C(=O)[C@H]2[C@@H](c3ccc(OC)cc3)N[C@]3(CCCN(CC4CCCCC4)C3=O)[C@H]2C1=O	-7.9%	4.6%	18.0%	/	19.5	-10.7%
CC(=O)c1ccc(NC(=O)Cn2cc(S(=O)(=O)Cc3ccccc3Cl)c3ccccc32)cc1	/	/	-23.2%	/	/	-10.2%
CCOC(=O)N1CCN(Cc2nc3cc(NC(=O)c4ccccc4OC)ccc3n2C(C)C)CC1	/	/	3.66µM*	/	/	2.31µM*
NS(=O)(=O)c1ccc(CNC(=S)NCc2ccc(F)cc2)cc1	-0.4%	9.0%	9.6%	6.8%	+	7.9%
O=C(COC(=O)CC1CC2CCC1C2)Nc1cc([N+](=O)[O-])ccc1F (stereo not drawn)	26.2%	-4.7%	14.1%	3.1%	-53.8*	0.3%
O=C(CCc1ccccc1)NCc1nc2cccnc2n1Cc1ccc(F)cc1	/	/	-23.8%	/	/	?
CC(=O)Nc1ccc(Nc2ccc([N+](=O)[O-])cn2)cc1	-12.8%	8.2%	?	3.8%	13.8	9.2µM*
O=C(Nc1cccc(Cl)c1)c1cc(S(=O)(=O)N2CCOCC2)cs1	0.5%	-24.3%	?	-23.7%	-5.8	-26.1%
COc1ccc2cc(CCNS(=O)(=O)c3ccc(NC(C)=O)cc3)c(=O)[nH]c2c1	11.0%	3.3%	-0.7%	6.4%	-0.9	-16.1%
C=CCn1c2ccccc2c2nnc(SCCCn3c(=O)[nH]c4ccccc43)nc21	16.4µM*	?	?	-2.3%	-79.0*	13µM*
C=CS(=O)(=O)N(Cc1ccccc1)[C@H](CO)CC(C)C	-4.4%	-13.3%	10µM*	-8.8%	-60.5*	11.2µM*
Cc1ccc(O)c(CNCCNCc2cc(C)ccc2O)c1	?	?	10.3µM*	-29.8%	117.4	13µM*
CCCNC(=O)CCC(=O)N1Cc2cccc(OC)c2Oc2ncccc21	/	/	-11.6%	/	/	0.8%

Screening data deposited in PubChem by National Center for Advancing Translational Sciences (NCATS).
